# ± gives the standard deviation.
# What was measured:
# Conditions in all cases: modulator concentration 10 µM
# [1] = system: RAW-Dual (murine macrophage reporter line); test: NF-kB reporter (SEAP) activity fold change vs agonist alone; higher = enhanced NF-kB activity
# Procedure, shortened: (§1)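 In 384-well plates holding 50 000 RAW-Dual murine macrophage reporter cells per well, compound at 10 μM final was pre-incubated for 1 hour at 37 °C, after which a PRR agonist was added overnight. Supernatant SEAP read with QUANTI-Blue at 620 nm absorbance reported NF-κB, and Lucia luciferase read with QUANTI-Luc luminescence reported IRF. Fold change values come from dividing each reporter signal by the mean of agonist-only control wells on the same plate, averaged over replicate plates with propagated errors.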
# [2] = system: RAW-Dual (murine macrophage reporter line); test: IRF reporter (Lucia luciferase) activity fold change vs agonist alone; higher = enhanced IRF activity
# Procedure, shortened: as §1
# [3] = system: RAW-Dual (murine macrophage reporter line); test: viability score (confluency relative to resting cells, overnight) (fraction); higher = more viable, active = viable (0.7 or more)
# Procedure, shortened: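 RAW-Dual macrophages in 384-well plates were treated overnight with compound at 10 μM final. IncuCyte imaging recorded confluency, and IncuCyte software built two confluency masks across every imaged well. The viability score expresses confluency relative to resting cells and was judged against a cutoff, which a compound met only if both masks exceeded 70% of resting cells.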
# [4] = agonist: CpG ODN 1826 0.5 ug/mL
SMILES,"NF-kB reporter [1, 4]",NF-kB reporter ([1]; agonist: LPS 0.1 ug/mL),NF-kB reporter ([1]; agonist: MPLA […]),IRF reporter ([2]; agonist: 3'3'-cGAMP 10 ug/mL),IRF reporter ([2]; agonist: LPS 0.1 ug/mL),IRF reporter ([2]; agonist: MPLA […]),viability score [3]
O=[N+]([O-])c1ccc(C=Nc2sc3c(c2-c2nc4ccccc4s2)CCCC3)cc1,0.94 ± 0.059,0.955 ± 0.059,0.983 ± 0.057,0.94 ± 0.04,1.2 ± 0.12,0.93 ± 0.089,1 (active)
CCOC(=O)Nc1nc(C)c(C(C)=O)s1,0.763 ± 0.059,0.872 ± 0.046,1.12 ± 0.098,0.996 ± 0.058,1.35 ± 0.081,1.44 ± 0.14,1.02 (active)
CC[C@H](C)C(=O)O[C@H]1CCC=C2C=C[C@H](C)[C@H](CC[C@@H]3C[C@@H](O)CC(=O)O3)[C@H]21,1.34 ± 0.13,1.57 ± 0.14,1.04 ± 0.063,0.751 ± 0.051,1.01 ± 0.061,1.1 ± 0.085,0.935 (active)
Clc1ccc(Nc2nc(Nc3ccc(Cl)cc3)nc(N3CCOCC3)n2)cc1,0.794 ± 0.072,0.902 ± 0.068,1.1 ± 0.15,0.805 ± 0.12,1.26 ± 0.23,1.37 ± 0.45,1.03 (active)
NC(=O)c1ncn([C@@H]2O[C@H](CO)[C@@H](O)[C@H]2O)c1N,1.11 ± 0.086,1.03 ± 0.051,1.04 ± 0.041,0.94 ± 0.052,0.977 ± 0.089,0.949 ± 0.12,0.994 (active)
O=C(NC1CCN(CCCCC2(C(=O)NCC(F)(F)F)c3ccccc3-c3ccccc32)CC1)c1ccccc1-c1ccc(C(F)(F)F)cc1,0.881 ± 0.043,0.952 ± 0.12,1.08 ± 0.062,0.983 ± 0.045,1.46 ± 0.33,1.44 ± 0.53,0.968 (active)
CC(=O)c1cccc(NC(=O)CSc2nnc3c4ccccc4n(C)c3n2)c1,0.817 ± 0.063,0.835 ± 0.069,0.994 ± 0.091,0.904 ± 0.042,1.27 ± 0.11,1.41 ± 0.21,1.01 (active)
Cn1c(=O)c2c(ncn2CC(=O)O)n(C)c1=O [Prestw-1507],0.918 ± 0.25,1.19 ± 0.12,1.04 ± 0.086,0.945 ± 0.053,0.96 ± 0.099,1.17 ± 0.15,0.992 (active)
NC(C(=O)O)c1ccccc1F (configuration not stated),0.928 ± 0.11,0.966 ± 0.11,0.994 ± 0.039,0.939 ± 0.056,0.969 ± 0.053,0.81 ± 0.082,1 (active)
O=C(O)CN1C(=O)c2cccc3cccc(c23)C1=O,1.11 ± 0.083,0.935 ± 0.053,1.01 ± 0.039,0.934 ± 0.053,0.911 ± 0.14,0.956 ± 0.22,0.998 (active)
CC1=CCC(C2Nc3ccccc3-c3nnc(SCc4ccc(C)cc4)nc3O2)CC1 (configuration not stated),1.05 ± 0.13,1 ± 0.057,0.881 ± 0.053,0.978 ± 0.053,1.5 ± 0.1,1.22 ± 0.15,1.01 (active)
CC(Cc1ccc(O)c(O)c1)(NN)C(=O)O (configuration not stated),0.957 ± 0.083,0.979 ± 0.076,0.877 ± 0.083,0.952 ± 0.03,1.24 ± 0.15,1.38 ± 0.18,1 (active)
COc1ccccc1OCC(O)CN1CCN(CC(=O)Nc2c(C)cccc2C)CC1.Cl.Cl (configuration not stated),0.724 ± 0.11,0.982 ± 0.19,0.991 ± 0.064,0.908 ± 0.064,1.05 ± 0.23,0.931 ± 0.16,0.991 (active)
Cc1cccc(OCCn2cc(C=Nn3cnnc3)c3ccccc32)c1,1.4 ± 0.11,1.12 ± 0.095,1.31 ± 0.13,0.992 ± 0.059,1.23 ± 0.11,1.5 ± 0.24,0.975 (active)
CCN(CC)c1ccc(C=Nn2nnnc2N)c(O)c1,1.01 ± 0.078,0.869 ± 0.1,1.13 ± 0.11,0.942 ± 0.039,1.06 ± 0.13,1.44 ± 0.29,0.955 (active)
CCCC1=NN(c2ccc([N+](=O)[O-])cc2)C(=O)C1=CNC1CC1,0.833 ± 0.066,1.15 ± 0.065,0.934 ± 0.056,0.999 ± 0.043,1.49 ± 0.12,1.18 ± 0.2,1.01 (active)
Cc1ccc(S(=O)(=O)n2cnc3ccccc32)cc1C,0.594 ± 0.066,1.11 ± 0.065,1.07 ± 0.064,1.12 ± 0.042,1.37 ± 0.12,1.06 ± 0.07,0.988 (active)
C=C(C)COc1ccc(-c2ncncc2-c2ccccc2)c(O)c1,1.08 ± 0.18,0.985 ± 0.088,0.963 ± 0.082,0.996 ± 0.029,1.14 ± 0.17,1.27 ± 0.13,1 (active)
C#CCN[C@@H]1CCc2ccccc21 [Prestw-1734],1.05 ± 0.06,0.933 ± 0.11,0.978 ± 0.026,0.977 ± 0.037,0.957 ± 0.054,0.973 ± 0.1,0.996 (active)
Fc1ccc(Oc2nc(Nc3cccc(Cl)c3)nc(N3CCOCC3)n2)cc1,0.331 ± 0.028,1.33 ± 0.089,2.57 ± 0.15,0.757 ± 0.052,2.94 ± 0.22,2.19 ± 0.34,0.84 (active)
O=C(CCn1c(=O)oc2ccccc21)Nc1ccncc1,1.17 ± 0.068,1.04 ± 0.079,1.01 ± 0.033,0.996 ± 0.16,0.932 ± 0.045,0.949 ± 0.14,1 (active)
COc1cc(Cl)cc(C=NNC(=O)c2cc(C)n[nH]2)c1O,1.16 ± 0.09,0.793 ± 0.038,0.943 ± 0.082,0.785 ± 0.066,1.46 ± 0.088,1.62 ± 0.14,0.968 (active)
Nc1ncnc2c1nc(S)n2C1OC(CO)C(O)C1O (configuration not stated),0.775 ± 0.061,0.9 ± 0.082,0.951 ± 0.11,0.957 ± 0.051,1.15 ± 0.067,1.27 ± 0.14,1.02 (active)
CC1(C)CCCC2(C)C1CCC1(C)OC(=O)CC12 (configuration not stated),0.532 ± 0.077,0.669 ± 0.11,0.762 ± 0.026,0.943 ± 0.11,0.929 ± 0.07,1.37 ± 0.18,0.159 (inactive)
CC(=O)N1CC(C(=O)Nc2cccc(Br)c2)C1,1.11 ± 0.063,1.05 ± 0.08,0.963 ± 0.031,0.932 ± 0.034,1.05 ± 0.062,0.971 ± 0.11,0.998 (active)
CN(C)CCCOc1nn(Cc2ccccc2)c2ccccc12.Cl,0.704 ± 0.032,0.913 ± 0.073,0.803 ± 0.045,0.892 ± 0.043,1.14 ± 0.27,1.22 ± 0.43,1 (active)

# — the supplement of paper PMC10646978
